Among all 5,500 compounds or so, about 2,000 (36%) were called active. Another 18% or so got no clear call; they are omitted. Cut-off read from the data, not from the text of the source: active = normalized growth mostly below about 0.91 (no sharp cut-off); inconclusive = no clear call, values can overlap the other calls; inactive = mostly above about 0.92. This is one part of the list.
Test: chemical genetic growth profiling, strain panel (AID 1159580);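 note: tested at 20 µM; growth read once vehicle control cultures reached saturation at 30 °C; 1 = growth at the plate median or of vehicle wells; lower values mean less growth of the strain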
Settings: growth OD

Measured: normalized growth

COc1cc(O)c2c(=O)cc(-c3ccc(OC)c(-c4c(O)cc(O)c5c(=O)cc(-c6ccc(O)cc6)oc45)c3)oc2c1
active: S. cerevisiae deletion strains, locus YBR021W, strain FUR4, stronger effect = lower value 1.18 [resistant] | S. cerevisiae deletion strains, locus YGL248W, strain PDE1, stronger effect = lower value 0.877
inactive: S. cerevisiae deletion strains, locus YAL021C, strain ccr4, stronger effect = lower value 0.991 | S. cerevisiae deletion strains, locus YAL026C, strain drs2, stronger effect = lower value 0.982 | S. cerevisiae deletion strains, locus YAL030W, strain snc1, stronger effect = lower value 1.01 | S. cerevisiae deletion strains, locus YBL061C, strain skt5, stronger effect = lower value 0.996 | S. cerevisiae deletion strains, locus YBR009C, strain hhf1, stronger effect = lower value 0.988 | S. cerevisiae deletion strains, locus YBR023C, strain chs3, stronger effect = lower value 0.993 | S. cerevisiae deletion strains, locus YBR171W, strain sec66, stronger effect = lower value 1.03 | S. cerevisiae deletion strains, locus YBR229C, strain ROT2, stronger effect = lower value 0.948 | S. cerevisiae deletion strains, locus YBR231C, strain swc5, stronger effect = lower value 0.972 | S. cerevisiae deletion strains, locus YBR279W, strain paf1, stronger effect = lower value 1 | S. cerevisiae deletion strains, locus YCL011C, strain gbp2, stronger effect = lower value 1.02 | S. cerevisiae deletion strains, locus YCL016C, strain dcc1, stronger effect = lower value 1 | S. cerevisiae deletion strains, locus YCL029C, strain bik1, stronger effect = lower value 0.992 | S. cerevisiae deletion strains, locus YCL061C, strain MRC1, stronger effect = lower value 1 | S. cerevisiae deletion strains, locus YCL069W, strain vba3, stronger effect = lower value 1.02 | S. cerevisiae deletion strains, locus YCR088W, strain abp1, stronger effect = lower value 1.03 | S. cerevisiae deletion strains, locus YDL005C, strain med2, stronger effect = lower value 1.03 | S. cerevisiae deletion strains, locus YDL035C, strain GPR1, stronger effect = lower value 0.951 | S. cerevisiae deletion strains, locus YDL040C, strain nat1, stronger effect = lower value 1.01 | S. cerevisiae deletion strains, locus YDL074C, strain BRE1, stronger effect = lower value 1.01 | S. cerevisiae deletion strains, locus YDL101C, strain DUN1, stronger effect = lower value 0.959 | S. cerevisiae deletion strains, locus YDL134C, strain PPH21, stronger effect = lower value 0.917 | S. cerevisiae deletion strains, locus YDL185W, strain tfp1, stronger effect = lower value 0.968 | S. cerevisiae deletion strains, locus YDL192W, strain arf1, stronger effect = lower value 1 | S. cerevisiae deletion strains, locus YDR001C, strain nth1, stronger effect = lower value 1.02 | S. cerevisiae deletion strains, locus YDR069C, strain doa4, stronger effect = lower value 0.914 | S. cerevisiae deletion strains, locus YDR101C, strain arx1, stronger effect = lower value 0.997 | S. cerevisiae deletion strains, locus YDR137W, strain rgp1, stronger effect = lower value 1.05 | S. cerevisiae deletion strains, locus YDR150W, strain NUM1, stronger effect = lower value 0.953 | S. cerevisiae deletion strains, locus YDR159W, strain sac3, stronger effect = lower value 1.02 | S. cerevisiae deletion strains, locus YDR162C, strain NBP2, stronger effect = lower value 0.915 | S. cerevisiae deletion strains, locus YDR195W, strain ref2 0.986 | S. cerevisiae deletion strains, locus YDR297W, strain sur2, stronger effect = lower value 0.996 | S. cerevisiae deletion strains, locus YDR318W, strain mcm21, stronger effect = lower value 0.987 | S. cerevisiae deletion strains, locus YDR334W, strain swr1, stronger effect = lower value 1 | S. cerevisiae deletion strains, locus YDR335W, strain msn5, stronger effect = lower value 1.03 | S. cerevisiae deletion strains, locus YDR388W, stronger effect = lower value 0.986 | S. cerevisiae deletion strains, locus YDR392W, strain spt3, stronger effect = lower value 0.91 | S. cerevisiae deletion strains, locus YDR502C, strain sam2, stronger effect = lower value 0.978 | S. cerevisiae deletion strains, locus YEL003W, strain gim4, stronger effect = lower value 1 | S. cerevisiae deletion strains, locus YEL037C, strain rad23, stronger effect = lower value 1.01 | S. cerevisiae deletion strains, locus YEL061C, strain CIN8 (second series), stronger effect = lower value 1.02 | S. cerevisiae deletion strains, locus YEL061C, strain CIN8, stronger effect = lower value 0.934 | S. cerevisiae deletion strains, locus YER015W, strain faa2, stronger effect = lower value 1 | S. cerevisiae deletion strains, locus YER016W, strain bim1, stronger effect = lower value 1.01 | S. cerevisiae deletion strains, locus YER110C, stronger effect = lower value 0.983 | S. cerevisiae deletion strains, locus YER111C, strain swi4, stronger effect = lower value 1.01 | S. cerevisiae deletion strains, locus YER155C, strain BEM2 (second series), stronger effect = lower value 0.962 | S. cerevisiae deletion strains, locus YER155C, strain BEM2, stronger effect = lower value 1.03 | S. cerevisiae deletion strains, locus YER167W, strain BCK2, stronger effect = lower value 0.957 | S. cerevisiae deletion strains, locus YFR010W, strain ubp6, stronger effect = lower value 0.965 | S. cerevisiae deletion strains, locus YGL078C, strain dbp3, stronger effect = lower value 0.987 | S. cerevisiae deletion strains, locus YGL167C, strain pmr1, stronger effect = lower value 1.01 | S. cerevisiae deletion strains, locus YGL173C, strain kem1, stronger effect = lower value 0.975 | S. cerevisiae deletion strains, locus YGL227W, strain vid30, stronger effect = lower value 1.03 | S. cerevisiae deletion strains, locus YGL240W, strain doc1, stronger effect = lower value 1.05 | S. cerevisiae deletion strains, locus YGL253W, strain hxk2, stronger effect = lower value 1.03 | S. cerevisiae deletion strains, locus YGR078C, strain PAC10, stronger effect = lower value 0.913 | S. cerevisiae deletion strains, locus YGR135W, strain pre9, stronger effect = lower value 0.971 | S. cerevisiae deletion strains, locus YGR229C, strain SMI1, stronger effect = lower value 0.92 | S. cerevisiae deletion strains, locus YGR252W, strain gcn5, stronger effect = lower value 1.09 | S. cerevisiae deletion strains, locus YHR013C, strain ard1, stronger effect = lower value 1 | S. cerevisiae deletion strains, locus YHR027C, strain rpn1, stronger effect = lower value 1.01 | S. cerevisiae deletion strains, locus YHR030C, strain SLT2, stronger effect = lower value 0.966 | S. cerevisiae deletion strains, locus YHR079C, strain IRE1 (second series), stronger effect = lower value 0.994 | S. cerevisiae deletion strains, locus YHR094C, strain hxt1, stronger effect = lower value 0.99 | S. cerevisiae deletion strains, locus YHR129C, strain ARP1, stronger effect = lower value 0.931 | S. cerevisiae deletion strains, locus YHR142W, strain chs7, stronger effect = lower value 1.05 | S. cerevisiae deletion strains, locus YHR200W, strain rpn10, stronger effect = lower value 0.988 | S. cerevisiae deletion strains, locus YIL066C, strain RNR3, stronger effect = lower value 0.88 | S. cerevisiae deletion strains, locus YIL073C, strain SPO22, stronger effect = lower value 0.947 | S. cerevisiae deletion strains, locus YIL125W, strain kgd1, stronger effect = lower value 0.99 | S. cerevisiae deletion strains, locus YIR030C, strain dcg1, stronger effect = lower value 1.02 | S. cerevisiae deletion strains, locus YJL092W, strain hpr5, stronger effect = lower value 1.02 | S. cerevisiae deletion strains, locus YJL095W, strain BCK1 (second series), stronger effect = lower value 1.01 | S. cerevisiae deletion strains, locus YJL095W, strain BCK1, stronger effect = lower value 0.939 | S. cerevisiae deletion strains, locus YJL115W, strain asf1, stronger effect = lower value 1.02 | S. cerevisiae deletion strains, locus YJL129C, strain trk1, stronger effect = lower value 1.06 | S. cerevisiae deletion strains, locus YJL134W, strain LCB3, stronger effect = lower value 0.984 | S. cerevisiae deletion strains, locus YJL154C, strain vps35, stronger effect = lower value 1.03 | S. cerevisiae deletion strains, locus YJL164C, strain tpk1, stronger effect = lower value 0.98 | S. cerevisiae deletion strains, locus YJL166W, strain qcr8, stronger effect = lower value 1.01 | S. cerevisiae deletion strains, locus YJL168C, strain set2, stronger effect = lower value 0.992 | S. cerevisiae deletion strains, locus YJL187C, strain SWE1 (second series), stronger effect = lower value 0.891 | S. cerevisiae deletion strains, locus YJL187C, strain SWE1, stronger effect = lower value 0.997 | S. cerevisiae deletion strains, locus YJR043C, strain POL32, stronger effect = lower value 0.935 | S. cerevisiae deletion strains, locus YJR075W, strain HOC1, stronger effect = lower value 0.973 | S. cerevisiae deletion strains, locus YKL009W, strain mrt4, stronger effect = lower value 1.02 | S. cerevisiae deletion strains, locus YKL068W, stronger effect = lower value 0.98 | S. cerevisiae deletion strains, locus YKL085W, strain MDH1 (second series), stronger effect = lower value 1 | S. cerevisiae deletion strains, locus YKL085W, strain MDH1, stronger effect = lower value 1 | S. cerevisiae deletion strains, locus YKL160W, strain elf1, stronger effect = lower value 0.991 | S. cerevisiae deletion strains, locus YKR001C, strain vps1, stronger effect = lower value 0.962 | S. cerevisiae deletion strains, locus YKR026C, strain gcn3, stronger effect = lower value 1.01 | S. cerevisiae deletion strains, locus YKR091W, strain srl3, stronger effect = lower value 1.01 | S. cerevisiae deletion strains, locus YLL001W, strain dnm1, stronger effect = lower value 1.02 | S. cerevisiae deletion strains, locus YLL026W, stronger effect = lower value 1.01 | S. cerevisiae deletion strains, locus YLL041C, strain sdh2, stronger effect = lower value 1.02 | S. cerevisiae deletion strains, locus YLR027C, strain aat2, stronger effect = lower value 1.01 | S. cerevisiae deletion strains, locus YLR039C, strain RIC1, stronger effect = lower value 0.95 | S. cerevisiae deletion strains, locus YLR058C, strain SHM2, stronger effect = lower value 0.913 | S. cerevisiae deletion strains, locus YLR102C, strain apc9, stronger effect = lower value 0.99 | S. cerevisiae deletion strains, locus YLR221C, strain rsa3, stronger effect = lower value 1 | S. cerevisiae deletion strains, locus YLR258W, strain gsy2, stronger effect = lower value 1.01 | S. cerevisiae deletion strains, locus YLR262C, strain YPT6 (second series), stronger effect = lower value 1.04 | S. cerevisiae deletion strains, locus YLR262C, strain YPT6, stronger effect = lower value 1.04 | S. cerevisiae deletion strains, locus YLR268W, strain sec22, stronger effect = lower value 0.963 | S. cerevisiae deletion strains, locus YLR320W, strain mms22, stronger effect = lower value 0.996 | S. cerevisiae deletion strains, locus YLR330W, strain CHS5, stronger effect = lower value 0.975 | S. cerevisiae deletion strains, locus YLR342W, strain FKS1 (second series), stronger effect = lower value 0.981 | S. cerevisiae deletion strains, locus YLR342W, strain FKS1, stronger effect = lower value 0.996 | S. cerevisiae deletion strains, locus YLR357W, strain rsc2, stronger effect = lower value 0.985 | S. cerevisiae deletion strains, locus YLR370C, strain arc18, stronger effect = lower value 1.01 | S. cerevisiae deletion strains, locus YLR371W, strain rom2, stronger effect = lower value 0.996 | S. cerevisiae deletion strains, locus YLR384C, strain iki3, stronger effect = lower value 1.04 | S. cerevisiae deletion strains, locus YLR418C, strain cdc73, stronger effect = lower value 0.975 | S. cerevisiae deletion strains, locus YML016C, strain PPZ1, stronger effect = lower value 0.957 | S. cerevisiae deletion strains, locus YML032C, strain rad52, stronger effect = lower value 0.998 | S. cerevisiae deletion strains, locus YML120C, strain ndi1, stronger effect = lower value 1.03 | S. cerevisiae deletion strains, locus YML124C, strain tub3, stronger effect = lower value 1 | S. cerevisiae deletion strains, locus YMR058W, strain fet3, stronger effect = lower value 0.969 | S. cerevisiae deletion strains, locus YMR078C, strain ctf18, stronger effect = lower value 0.997 | S. cerevisiae deletion strains, locus YMR125W, strain sto1, stronger effect = lower value 1.01 | S. cerevisiae deletion strains, locus YMR129W, stronger effect = lower value 1.02 | S. cerevisiae deletion strains, locus YMR205C, strain PFK2, stronger effect = lower value 1.01 | S. cerevisiae deletion strains, locus YMR223W, strain ubp8, stronger effect = lower value 0.971 | S. cerevisiae deletion strains, locus YMR231W, strain pep5, stronger effect = lower value 1.01 | S. cerevisiae deletion strains, locus YMR307W, strain GAS1, stronger effect = lower value 1.17 | S. cerevisiae deletion strains, locus YNL067W, strain RPL9B, stronger effect = lower value 0.951 | S. cerevisiae deletion strains, locus YNL071W, strain lat1, stronger effect = lower value 1.02 | S. cerevisiae deletion strains, locus YNL153C, strain GIM3, stronger effect = lower value 0.912 | S. cerevisiae deletion strains, locus YNL209W, strain ssb2, stronger effect = lower value 0.994 | S. cerevisiae deletion strains, locus YNL233W, strain BNI4, stronger effect = lower value 0.973 | S. cerevisiae deletion strains, locus YNL248C, strain rpa49, stronger effect = lower value 1.02 | S. cerevisiae deletion strains, locus YNL250W, strain rad50, stronger effect = lower value 0.97 | S. cerevisiae deletion strains, locus YNL271C, strain bni1, stronger effect = lower value 0.986 | S. cerevisiae deletion strains, locus YNL298W, strain CLA4, stronger effect = lower value 0.975 | S. cerevisiae deletion strains, locus YNL307C, strain MCK1, stronger effect = lower value 0.965 | S. cerevisiae deletion strains, locus YNL322C, strain KRE1 (second series), stronger effect = lower value 1.03 | S. cerevisiae deletion strains, locus YNR049C, strain mso1, stronger effect = lower value 1.02 | S. cerevisiae deletion strains, locus YNR052C, strain pop2, stronger effect = lower value 0.993 | S. cerevisiae deletion strains, locus YOL012C, strain htz1 0.606 | S. cerevisiae deletion strains, locus YOL147C, strain pex11, stronger effect = lower value 0.99 | S. cerevisiae deletion strains, locus YOR001W, strain rrp6, stronger effect = lower value 0.987 | S. cerevisiae deletion strains, locus YOR061W, strain CKA2, stronger effect = lower value 0.917 | S. cerevisiae deletion strains, locus YOR069W, strain VPS5, stronger effect = lower value 0.98 | S. cerevisiae deletion strains, locus YOR070C, strain gyp1, stronger effect = lower value 1.02 | S. cerevisiae deletion strains, locus YOR080W, strain dia2, stronger effect = lower value 1 | S. cerevisiae deletion strains, locus YOR083W, strain WHI5, stronger effect = lower value 0.996 | S. cerevisiae deletion strains, locus YOR106W, strain vam3, stronger effect = lower value 0.983 | S. cerevisiae deletion strains, locus YOR136W, strain idh2, stronger effect = lower value 0.993 | S. cerevisiae deletion strains, locus YOR144C, strain elg1, stronger effect = lower value 1.01 | S. cerevisiae deletion strains, locus YOR184W, strain ser1, stronger effect = lower value 0.958 | S. cerevisiae deletion strains, locus YOR265W, strain rbl2, stronger effect = lower value 0.999 | S. cerevisiae deletion strains, locus YOR270C, strain vph1, stronger effect = lower value 1.02 | S. cerevisiae deletion strains, locus YOR290C, strain snf2, stronger effect = lower value 0.982 | S. cerevisiae deletion strains, locus YOR316C, strain cot1, stronger effect = lower value 0.989 | S. cerevisiae deletion strains, locus YPL051W, strain arl3, stronger effect = lower value 0.968 | S. cerevisiae deletion strains, locus YPL078C, strain atp4, stronger effect = lower value 1.03 | S. cerevisiae deletion strains, locus YPL106C, strain sse1, stronger effect = lower value 1 | S. cerevisiae deletion strains, locus YPL240C, strain hsp82, stronger effect = lower value 1.01 | S. cerevisiae deletion strains, locus YPR119W, strain clb2, stronger effect = lower value 1.01 | S. cerevisiae deletion strains, locus YPR141C, strain kar3, stronger effect = lower value 0.98 | S. cerevisiae deletion strains, locus YPR163C, strain tif3, stronger effect = lower value 0.997 | S. cerevisiae deletion strains, locus YPR167C, strain met16, stronger effect = lower value 0.99 | S. cerevisiae deletion strains, strain wtn01, stronger effect = lower value 0.969 | S. cerevisiae strains, strain wild type, stronger effect = lower value 0.904
